PubChem BioAssay AID651784 (National Center for Advancing Translational Sciences (NCATS), 2012)
Records with an inconclusive call do not appear. The source made the active and inactive calls. Calls follow the shape of the dose curve; as a rule, active = well fitted inhibition curve with a large enough effect; inconclusive = small, poorly fitted or top-dose-only effect; inactive = no such curve, though single readings can be large or run the other way.

Experiment: Acumen qHTS Assay for Inhibitors of the mTORC1 Signaling Pathway in MEF (Tsc2-/-, p53-/-) Cells: Hit Validation;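 also: phospho-rpS6 Ser235/236 immunofluorescence normalized to propidium iodide cell count; nearly all actives have a fitted effect of over 65% in size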;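 as to activity change, negative = inhibition: cells exposed to compound for 24 hours; plate controls were DMSO for no effect and 7.5 nM rapamycin control for full effect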
Conditions: Acumen imaging; activity change, negative = inhibition: at 37.3 µM (top of the series)
Potency is read from the fitted curve at half-maximal effect.

| Compound | Potency | activity change, negative = inhibition [%] |
| --- | --- | --- |
| COc1ccc(Cl)cc1NC(=O)CCCS(=O)(=O)c1nc(-c2ccc(OC)c(OC)c2)cc(C(F)(F)F)n1 | 10.4 µM (active) |  |
| CCNC(=O)c1c(NC(=O)c2nc(S(=O)(=O)CC)ncc2Cl)sc2c1CCCC2 | 1.31 µM (active) |  |
| Cn1ccc2c(OCC(=O)Nc3ccc(OC(F)(F)F)cc3)cccc2c1=O | 16.5 µM (active) |  |
| CCCS(=O)(=O)c1ncc(Cl)c(C(=O)Nc2c(C(=O)Nc3ccccc3)oc3ccccc23)n1 | 0.585 µM (active) |  |
| COc1ccc(C2Sc3ccccc3NC3=C2C(=O)c2ccccc23)c(OC)c1OC (configuration not stated) |  | -65.9 |
| Cc1ccc(O)c(C(CC(=O)NCC2(c3ccccc3)CCCC2)c2ccccc2)c1 (configuration not stated) |  | 2.09 |
| O=C(NCc1ccc(F)cc1)c1ccc2c(Cl)c3c(nc2c1)CCCC3 |  | 26.5 |
| CC(C(=O)NCc1cccc(Br)c1)n1ncn2cccc2c1=O (configuration not stated) |  | 1.66 |
| Cc1ccc(NC(=O)CCS(=O)(=O)c2ccc3nc(C)sc3c2)cc1 |  | -65.5 |
| COc1ccc(-c2nc3cc(NC(=O)Cc4ccc(Cl)cc4)ccc3o2)cc1OC |  | -60.1 |
| CCC(=O)C1=C(c2ccc(Cl)cc2)N(C(=O)CC)n2c(C)nnc2S1 |  | -10.3 |
| CCOc1ccc(Nc2nc(-c3cccc(Cl)c3)c3c(n2)-c2ccccc2OC3)cc1 |  | 6.48 |
| CC1CCCN(CCCNC(=O)c2ccc3c(c2)N(Cc2ccc(Cl)cc2)C(=O)c2ccccc2S3(=O)=O)C1 (configuration not stated) | 13.1 µM (active) |  |
| CCCCn1c(=N)n(CCOc2ccccc2OC)c2ccccc21 | 4.65 µM (active) |  |
| COc1ccccc1NC(=O)c1sc(-c2ccc(Cl)cc2)cc1N |  | 1.3 |
| CC(C)c1nnc(NC(=O)c2nc(S(=O)(=O)Cc3ccccc3)ncc2Cl)s1 |  | -86.2 |
| O=C(NCc1ccccc1)c1ccc2c(c1)N(Cc1ccccc1F)C(=O)c1ccccc1S2=O (configuration not stated) |  | -33 |
| CCN1CCN(c2ccc(NS(=O)(=O)c3c(C)nc4sccn4c3=O)cc2Cl)CC1 |  | -78.4 |
| O=C(CC(NCc1cccnc1)C(=O)O)Nc1ccc(O)cc1 (configuration not stated) |  | 5.37 |

| Compound | Potency | activity change, negative = inhibition [%] |
| --- | --- | --- |
| CCC(=O)C1=C(c2ccc(F)cc2)N(C(=O)CC)n2cnnc2S1 |  | -29.5 |
| Cc1ccc(C(=O)c2cn(CC(=O)NCc3ccccc3Cl)c3nc(C)ccc3c2=O)cc1 |  | -14.2 |
| CCSc1ccccc1C(=O)Nc1ccc(-c2nc3ccccc3s2)c(O)c1 | 13.1 µM (active) |  |
| Cc1nn(CC(=O)NCc2ccccc2Cl)c(=O)c2cccn12 |  | 6.27 |
| CCOc1cccc(C2CC(=O)Nc3cc4c(cc32)OCCO4)c1 (configuration not stated) |  | -113 |
| CC(=O)Nc1cccc(NC(=O)C(=O)NCCc2sc(-c3ccccc3)nc2C)c1 | 0.329 µM (active) |  |
| COc1ccc(S(=O)(=O)N(Cc2nc(-c3cccc(C)c3)no2)C2CCCCC2)cc1 |  | -16.2 |
| O=c1oc2ccccc2cc1-c1cn2cc(Cc3ccccc3F)sc2n1 | 16.5 µM (active) |  |
| CCOc1ccc(S(=O)(=O)N(C(=O)c2ccncc2)c2ccc3oc(C)c(C(=O)OC)c3c2)cc1 | 3.69 µM (active) |  |
| Cc1ccc(-n2c(=O)c3ccc(C(=O)NCc4ccco4)cc3n(Cc3ccc(Cl)cc3)c2=O)cc1 | 9.27 µM (active) |  |
| Cc1ccccc1Oc1nc2ccccn2c(=O)c1/C=C(\C#N)c1nc2ccccc2[nH]1 |  | 2.47 |
| Cc1ccccc1S(=O)Cc1ccc(C(=O)N2CCN(c3cccc(C)c3C)CC2)o1 (configuration not stated) | 6.56 µM (active) |  |
| COc1cc(-c2ccno2)ccc1S(=O)(=O)N1CCN(c2cc(C)ccc2C)CC1 |  | -45.4 |
| Oc1ccccc1Nc1nc(-c2ccccc2)c2cc(Cl)ccc2n1 |  | -6.7 |
| Cc1ccc(C)c(S(=O)(=O)NCC(c2ccco2)S(=O)(=O)c2ccc(F)cc2)c1 (configuration not stated) |  | -16.2 |
| CCOc1ccc(NC(=O)CN2C(=O)C(c3ccc(Cl)cc3)=NC2(C)C)cc1 |  | 17.5 |
| COc1ccc(OC)c(NC(=O)c2nnn(CC(=O)Nc3ccc(C(C)C)cc3)c2N)c1 |  | -27.6 |
| COc1ccc(C(=O)N2CCN(C(=O)COc3ccc(Br)cc3)CC2)cc1OC |  | -17.7 |
